Consider 31 sequences from PMC11006913.

Common to all, as to assay: PBM; 200 nM protein, PBS
Details in all cases: dsDNA, one strand shown

Test [1] concerns the target SHOX (Homo sapiens, UniProt O15266 103-189).
For test [2], the target named is SHOX (Homo sapiens, UniProt O15266 103-189, R173C).
The target in test [3] is NKX3-2 (Homo sapiens, UniProt P78367 192-278, P234S).
Test [4] deals with NKX3-2 (Homo sapiens, UniProt P78367 192-278).
The target in test [5] is CRX (Homo sapiens, UniProt O43186 26-111).
Chain of CRX (Homo sapiens, UniProt O43186 26-111) (O43186 26-111): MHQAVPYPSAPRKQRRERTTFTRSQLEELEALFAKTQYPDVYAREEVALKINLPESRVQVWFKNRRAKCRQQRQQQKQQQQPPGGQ
In test [6] the target is PROP1 (Homo sapiens, UniProt O75360 56-141).
Chain of PROP1 (Homo sapiens, UniProt O75360 56-141) (O75360 56-141): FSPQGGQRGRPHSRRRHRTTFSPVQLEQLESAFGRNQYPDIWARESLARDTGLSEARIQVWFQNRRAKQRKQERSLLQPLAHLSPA
Test [7] addresses PROP1 (Homo sapiens, UniProt O75360 56-141, R99H).
The target of test [8] is PROP1 (Homo sapiens, UniProt O75360 56-141, F88S).
Chain of PROP1 (Homo sapiens, UniProt O75360 56-141, F88S) (O75360 56-141 F88S): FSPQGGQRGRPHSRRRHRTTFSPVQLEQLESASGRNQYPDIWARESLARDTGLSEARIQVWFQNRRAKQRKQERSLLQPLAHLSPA
The target in test [9] is CRX (Homo sapiens, UniProt O43186 26-111, R41L).
Chain of CRX (Homo sapiens, UniProt O43186 26-111, R41L) (O43186 26-111 R41L): as the sequence (O43186 26-111) above, with R16L counted along it
The target in test [10] is VAX1 (Homo sapiens, UniProt Q5SQQ9 86-172).
Chain of VAX1 (Homo sapiens, UniProt Q5SQQ9 86-172) (Q5SQQ9 86-172): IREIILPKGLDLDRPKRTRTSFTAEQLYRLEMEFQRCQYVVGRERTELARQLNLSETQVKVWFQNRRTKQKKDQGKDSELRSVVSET
Test [11] concerns the target VAX1 (Homo sapiens, UniProt Q5SQQ9 86-172, T142I).
Test [12] deals with VAX1 (Homo sapiens, UniProt Q5SQQ9 86-172, K157R).
Chain of VAX1 (Homo sapiens, UniProt Q5SQQ9 86-172, K157R) (Q5SQQ9 86-172 K157R): as the sequence (Q5SQQ9 86-172) above, with K72R counted along it

Chain of SHOX (Homo sapiens, UniProt O15266 103-189) (O15266 103-189): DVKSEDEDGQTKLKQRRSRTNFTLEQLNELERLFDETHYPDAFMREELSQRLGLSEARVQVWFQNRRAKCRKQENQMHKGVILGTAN
Chain of PROP1 (Homo sapiens, UniProt O75360 56-141, R99H) (O75360 56-141 R99H): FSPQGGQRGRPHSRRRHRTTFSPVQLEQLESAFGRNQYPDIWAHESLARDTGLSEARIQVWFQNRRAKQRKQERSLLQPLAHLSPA
Chain of SHOX (Homo sapiens, UniProt O15266 103-189, R173C) (O15266 103-189 R173C): as the sequence (O15266 103-189) above, with R71C counted along it
Chain of NKX3-2 (Homo sapiens, UniProt P78367 192-278, P234S) (P78367 192-278 P234S): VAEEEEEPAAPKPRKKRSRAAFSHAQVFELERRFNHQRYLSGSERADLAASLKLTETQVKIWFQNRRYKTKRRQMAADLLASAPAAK
Chain of NKX3-2 (Homo sapiens, UniProt P78367 192-278) (P78367 192-278): as the sequence (P78367 192-278 P234S) above, with S43P counted along it
Chain of VAX1 (Homo sapiens, UniProt Q5SQQ9 86-172, T142I) (Q5SQQ9 86-172 T142I): as the sequence (Q5SQQ9 86-172) above, with T57I counted along it

Consider CGGGCGTC, for which the binding signal in test [1] is 7.36 upbm affinity estimate (log intensity, higher = more binding, comparable within an allelic series); in test [2] it was 7.21 upbm affinity estimate (log intensity, higher = more binding, comparable within an allelic series); in test [3], 10.6 upbm affinity estimate (log intensity, higher = more binding, comparable within an allelic series); in [4] it was 10.5 upbm affinity estimate (log intensity, higher = more binding, comparable within an allelic series).
Consider ACCCGCCC, for which the binding signal in test [1] is 7.27 upbm affinity estimate (log intensity, higher = more binding, comparable within an allelic series); in [2], 7.22 upbm affinity estimate (log intensity, higher = more binding, comparable within an allelic series).
For the sequence CGGATGAG, the binding signal in test [5] is 9.93 upbm affinity estimate (log intensity, higher = more binding, comparable within an allelic series).
Take CCGGGACG: the binding signal in [1] was 7.24 upbm affinity estimate (log intensity, higher = more binding, comparable within an allelic series); in test [2], 7.27 upbm affinity estimate (log intensity, higher = more binding, comparable within an allelic series).
For CCCCGAAC, the binding signal in test [1] is 7.23 upbm affinity estimate (log intensity, higher = more binding, comparable within an allelic series); in test [2], 7.26 upbm affinity estimate (log intensity, higher = more binding, comparable within an allelic series).
With CTCTCCTC, the binding signal in test [1] was 7.22 upbm affinity estimate (log intensity, higher = more binding, comparable within an allelic series); in test [2], 7.21 upbm affinity estimate (log intensity, higher = more binding, comparable within an allelic series).
Consider AGGTCCCC, for which the binding signal is 7.19 upbm affinity estimate (log intensity, higher = more binding, comparable within an allelic series) in test [1] and 7.17 upbm affinity estimate (log intensity, higher = more binding, comparable within an allelic series) in [2].
As for CACCGGGG, the binding signal in test [1] is 7.32 upbm affinity estimate (log intensity, higher = more binding, comparable within an allelic series); in test [2], 7.13 upbm affinity estimate (log intensity, higher = more binding, comparable within an allelic series); in test [6], 6.79 upbm affinity estimate (log intensity, higher = more binding, comparable within an allelic series); in [7], 6.87 upbm affinity estimate (log intensity, higher = more binding, comparable within an allelic series); in test [8] it was 6.47 upbm affinity estimate (log intensity, higher = more binding, comparable within an allelic series).
As to GCTAATAC, the binding signal in test [1] was 9.1 upbm affinity estimate (log intensity, higher = more binding, comparable within an allelic series); in test [9] it was 10.9 upbm affinity estimate (log intensity, higher = more binding, comparable within an allelic series).
CCTTTCCC: the binding signal in [1] was 7.21 upbm affinity estimate (log intensity, higher = more binding, comparable within an allelic series); in test [2] it was 7.11 upbm affinity estimate (log intensity, higher = more binding, comparable within an allelic series); in test [6], 6.78 upbm affinity estimate (log intensity, higher = more binding, comparable within an allelic series); in [7], 6.87 upbm affinity estimate (log intensity, higher = more binding, comparable within an allelic series); in test [8] it was 6.77 upbm affinity estimate (log intensity, higher = more binding, comparable within an allelic series).
GGCTGGCA: the binding signal in test [1] was 7.2 upbm affinity estimate (log intensity, higher = more binding, comparable within an allelic series); in [2], 7.13 upbm affinity estimate (log intensity, higher = more binding, comparable within an allelic series).
For CGCTACCC, the binding signal in [1] is 7.24 upbm affinity estimate (log intensity, higher = more binding, comparable within an allelic series); in [2], 7.33 upbm affinity estimate (log intensity, higher = more binding, comparable within an allelic series).
Turning to CCGGATGC, the binding signal was 6.64 upbm affinity estimate (log intensity, higher = more binding, comparable within an allelic series) in test [1]; 7.08 upbm affinity estimate (log intensity, higher = more binding, comparable within an allelic series) in test [2]; 6.72 upbm affinity estimate (log intensity, higher = more binding, comparable within an allelic series) in [10]; 6.89 upbm affinity estimate (log intensity, higher = more binding, comparable within an allelic series) in test [11]; 6.77 upbm affinity estimate (log intensity, higher = more binding, comparable within an allelic series) in [12].
In the case of GAACGCGC, the binding signal is 7.22 upbm affinity estimate (log intensity, higher = more binding, comparable within an allelic series) in test [1] and 7.23 upbm affinity estimate (log intensity, higher = more binding, comparable within an allelic series) in test [2].
For the sequence GCCTGCCA, the binding signal in test [1] was 7.25 upbm affinity estimate (log intensity, higher = more binding, comparable within an allelic series); in test [2], 7.26 upbm affinity estimate (log intensity, higher = more binding, comparable within an allelic series).
CGGCCTGA: the binding signal in test [1] is 7.33 upbm affinity estimate (log intensity, higher = more binding, comparable within an allelic series); in test [2] it was 7.17 upbm affinity estimate (log intensity, higher = more binding, comparable within an allelic series).
For CGGTTGCC, the binding signal was 7.18 upbm affinity estimate (log intensity, higher = more binding, comparable within an allelic series) in [1] and 7.25 upbm affinity estimate (log intensity, higher = more binding, comparable within an allelic series) in test [2].
On to CGGCCTCC, for which the binding signal in test [1] is 6.98 upbm affinity estimate (log intensity, higher = more binding, comparable within an allelic series); in [2], 7.08 upbm affinity estimate (log intensity, higher = more binding, comparable within an allelic series).
For the sequence CCCTCCTC, the binding signal is 7.26 upbm affinity estimate (log intensity, higher = more binding, comparable within an allelic series) in test [1] and 7.13 upbm affinity estimate (log intensity, higher = more binding, comparable within an allelic series) in [2].
In the case of ATTACCTA, the binding signal in test [1] is 9.59 upbm affinity estimate (log intensity, higher = more binding, comparable within an allelic series); in [3], 11.2 upbm affinity estimate (log intensity, higher = more binding, comparable within an allelic series); in test [4], 11.2 upbm affinity estimate (log intensity, higher = more binding, comparable within an allelic series).
Regarding GGCCCAGA, the binding signal was 7.17 upbm affinity estimate (log intensity, higher = more binding, comparable within an allelic series) in test [1] and 7.12 upbm affinity estimate (log intensity, higher = more binding, comparable within an allelic series) in test [2].
Take CCGAGGGA: the binding signal in test [1] is 7.05 upbm affinity estimate (log intensity, higher = more binding, comparable within an allelic series); in test [2] it was 7.2 upbm affinity estimate (log intensity, higher = more binding, comparable within an allelic series); in test [10] it was 7.35 upbm affinity estimate (log intensity, higher = more binding, comparable within an allelic series); in [11] it was 7.23 upbm affinity estimate (log intensity, higher = more binding, comparable within an allelic series); in [12], 7.35 upbm affinity estimate (log intensity, higher = more binding, comparable within an allelic series).
On to CCAATCAC, for which the binding signal is 8.6 upbm affinity estimate (log intensity, higher = more binding, comparable within an allelic series) in test [1]; 7.61 upbm affinity estimate (log intensity, higher = more binding, comparable within an allelic series) in test [2]; 8.98 upbm affinity estimate (log intensity, higher = more binding, comparable within an allelic series) in test [10]; 8.89 upbm affinity estimate (log intensity, higher = more binding, comparable within an allelic series) in test [12].
Take AGGGTCGG: the binding signal in test [1] was 7.15 upbm affinity estimate (log intensity, higher = more binding, comparable within an allelic series); in test [2], 7.14 upbm affinity estimate (log intensity, higher = more binding, comparable within an allelic series).
As for CCAAGGAG, the binding signal in test [1] was 7.32 upbm affinity estimate (log intensity, higher = more binding, comparable within an allelic series); in test [2], 7.21 upbm affinity estimate (log intensity, higher = more binding, comparable within an allelic series).
GCATGGCC: the binding signal in test [1] is 7.2 upbm affinity estimate (log intensity, higher = more binding, comparable within an allelic series); in [2], 7.2 upbm affinity estimate (log intensity, higher = more binding, comparable within an allelic series).
Consider CCCCTTCC, for which the binding signal was 7.19 upbm affinity estimate (log intensity, higher = more binding, comparable within an allelic series) in test [1] and 7.03 upbm affinity estimate (log intensity, higher = more binding, comparable within an allelic series) in test [2].
In the case of CCGGGAAA, the binding signal in test [1] is 7.25 upbm affinity estimate (log intensity, higher = more binding, comparable within an allelic series); in test [2], 7.26 upbm affinity estimate (log intensity, higher = more binding, comparable within an allelic series).
As for CAATCTTC, the binding signal was 7.99 upbm affinity estimate (log intensity, higher = more binding, comparable within an allelic series) in test [1] and 7.51 upbm affinity estimate (log intensity, higher = more binding, comparable within an allelic series) in test [2].
Regarding CCCGGGGC, the binding signal in test [1] was 7.23 upbm affinity estimate (log intensity, higher = more binding, comparable within an allelic series); in test [2] it was 7.07 upbm affinity estimate (log intensity, higher = more binding, comparable within an allelic series).
For the sequence CCAGGGCG, the binding signal in [1] was 7.04 upbm affinity estimate (log intensity, higher = more binding, comparable within an allelic series); in [2], 7.02 upbm affinity estimate (log intensity, higher = more binding, comparable within an allelic series); in [6] it was 6.67 upbm affinity estimate (log intensity, higher = more binding, comparable within an allelic series); in [7], 6.55 upbm affinity estimate (log intensity, higher = more binding, comparable within an allelic series); in test [8] it was 6.42 upbm affinity estimate (log intensity, higher = more binding, comparable within an allelic series); in test [3], 10.3 upbm affinity estimate (log intensity, higher = more binding, comparable within an allelic series). Moreover, the binding signal in [4] is 10.2 upbm affinity estimate (log intensity, higher = more binding, comparable within an allelic series).
